PubChem BioAssay (NCI)
About 83,000 compounds went through this panel and 20% of them were active in at least one assay; those are over-represented in the sample as a whole.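 A percent growth of 40 corresponds to 60% growth inhibition; 0 means no net growth; -100 means all cells died. Active threshold: below 10.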 A number with no mark means an inactive call. Active and inactive are the calls of the source.

Key:
Experiment in all cases: NCI-60 one-dose screen, 48 h (100 = growth as untreated, 0 = no growth, -100 = all killed)
Details in all cases: 10 µM unless noted
[1] = system: SN12C renal
[2] = system: UO-31 renal
[3] = system: TK-10 renal
[4] = system: ACHN renal
[5] = system: CAKI-1 renal
[6] = system: A498 renal
[7] = system: CCRF-CEM leukemia
[8] = system: MOLT-4 leukemia
[9] = system: EKVX NSCLC

SMILES | growth [1] | growth [2] | growth [3] | growth [4] | growth [5] | growth [6] | growth [7] | growth [8] | growth [9]
Cc1c(N)ccc(-c2ccc(N)c(C)c2S(=O)(=O)O)c1S(=O)(=O)O | 106% | 88% | 98.6% | 108% | 116% | 100% | 102% | 102% | 
CC[C@@H]1C(=O)N(C)c2cnc(Nc3ccc(C(=O)NC4CCC(N5CCN(CC6CC6)CC5)CC4)cc3OC)nc2N1C(C)C (stereo partly drawn) | 7.06% (active) |  | 19.9% | -3.77% (active) | 10.6% | -51.8% (active) | 0.0303% (active) | -19.6% (active) | 21.2%
C#Cc1cccc(Nc2ncnc3cc(OC)c(OCCCCCCC(=O)NO)cc23)c1 | 5.37% (active) |  | -48% (active) | -30.1% (active) |  | -86.3% (active) | 3.23% (active) | -1.32% (active) | 25%
O=C1CC(c2ccc(Cl)cc2)c2ncn(-c3cccc(Cl)c3)c2N1 (stereo not drawn) | 56.1% | 50.5% | 95.8% | 52.6% | 75.3% |  | 60.4% | 44.4% | 
CC(=Nc1ccccc1)C1=C(O)C(Cc2ccccc2)NC1=O (stereo not drawn) | 36.6% |  | 54.2% | 40.8% |  | -22.1% (active) | -10.9% (active) | 0.239% (active) | 23.3%
Cc1nc2cc(-c3nn(C(C)C)c4ncnc(N)c34)ccc2o1 | 1.14% (active) | -35.7% (active) | -47% (active) | -13.4% (active) | -36.7% (active) | -55.5% (active) | 6.03% (active) | -8.69% (active) | 
C/C(=C(/c1ccc(Cl)cc1)c1ccc(OCCN2CCCCCC2)cc1)c1ccccc1 | 87.6% |  | 101% | 96.3% | 96.9% | 86% | 68.9% | 82% | 70.2%
CC/C(=C(\c1ccc(OCCN2CCCCCCC2)cc1)c1ccc(OC(=O)C2CCCCC2)cc1)c1ccc(Cl)cc1 | 93.6% |  | 110% | 97.2% |  | 63.7% | 88.9% | 88.9% | 105%
Cc1cc(Nc2ncc(Cl)c(Nc3ccccc3S(=O)(=O)C(C)C)n2)c(OC(C)C)cc1C1CCNCC1 | -87.2% (active) | -96.4% (active) | -96.1% (active) | -100% (active) | -99.5% (active) | 40.2% | -47.5% (active) | -59.9% (active) | 
Nc1ncnc2c1ccn2-c1cccc(NC(=O)c2ccc(N3CCOCC3)c(C(F)(F)F)c2)c1 | 47.8% | 22% |  | 30.9% | 26.3% | 63.3% | 20.5% | 47.8% | 
COc1ccc2c(c1)cn1c3ccc(O)cc3nc(N)c21 | 34.6% | 15.6% | 25.2% | 27.4% | 26.9% | 38.6% | 23% | 18.5% | 
CCc1nc(C(N)=O)c(Nc2ccc(N3CCC(N4CCN(C)CC4)CC3)c(OC)c2)nc1NC1CCOCC1 | 29.2% | 4.67% (active) | 25.4% | 29% | 20.2% | -92.6% (active) | 6.04% (active) | 17.2% | 
COC(=O)[C@]12CC[C@@H](C)[C@H](C)[C@@H]1C1=CC[C@@H]3[C@@]4(C)C(C=O)=C[C@@](C)(COS(C)(=O)=O)C4=CC[C@@]3(C)[C@]1(C)CC2 | -37.8% (active) | -93.8% (active) | -54.7% (active) | -82.8% (active) | -43.9% (active) |  |  | 0.901% (active) | 
O=C1CCC(=O)CC1 | 90% |  | 96.4% | 109% | 96.5% | 104% | 98.1% | 101% | 
CCc1nc2cc(F)c(/C=C/C(=O)NO)cc2c(=O)n1CCc1ccccc1 | 13.6% |  | 1.94% (active) | 3.69% (active) | 0.745% (active) | -14.1% (active) | 3.07% (active) | 3.34% (active) | 25.7%
NC1=Nc2cc(OCCCN3Cc4ccccc4C3)c(OCC3CC3)cc2C12CCCC2 | 77.6% |  | 78.4% | 83.1% | 49.9% | 68.4% | 37% | 44.2% | 72.6%

SMILES | growth [1] | growth [2] | growth [3] | growth [4] | growth [5] | growth [6] | growth [7] | growth [8] | growth [9]
COc1ccc(F)c(F)c1C(=O)c1cnc(NC2CCN(S(C)(=O)=O)CC2)nc1N | 14.5% | -3.94% (active) | -7.34% (active) | 5.94% (active) | 13.1% | -53.4% (active) | 7.13% (active) | 6.48% (active) | 
COC(=O)[C@@H](OC)[C@@H]1Cc2cc3cc(OC4CC(OC5CC(O)C(O)C(C)O5)C(O)C(C)O4)c(C)c(O)c3c(O)c2C(=O)[C@H]1OC1CC(OC2CC(OC3CC(C)(O)C(O)C(C)O3)C(O)C(C)O2)C(O)C(C)O1 (stereo partly drawn) | 9.04% (active) | -9.9% (active) | 13.7% | 4.79% (active) | 14.8% | -42.9% (active) | 2.91% (active) | -9.54% (active) | 
ClCc1ccc(-c2ccc(Cn3cnc4c(Cl)nc(Cl)nc43)cc2)cc1 | 26.1% |  | -67.8% (active) | -21% (active) | -98.8% (active) |  | -31.1% (active) | 4.29% (active) | -57.9% (active)
COc1cc(Nc2c(C#N)cnc3cc(OCCCN4CCN(C)CC4)c(OC)cc23)c(Cl)cc1Cl | 51.9% | 38.1% | 29.8% | 27.3% | 31% | 78.3% | 38.9% | 33.3% | 
NC(=O)c1c(OCc2c(F)cc(Br)cc2F)nsc1NC(=O)NCCCCN1CCCC1 | 0.752% (active) | -76.8% (active) | -1.76% (active) | -29.7% (active) |  | -13.8% (active) | 2.77% (active) | -16.4% (active) | 
CCCc1cc2cc(-n3nc(C)c4c3CC(C)(C)CC4=O)cc(NC3CCC(O)CC3)c2c(=O)[nH]1 (stereo not drawn) | 41.4% |  | 40.8% | 28.8% |  | 64% | 20.3% | 14.7% | 
COc1ccc(-c2cc3c(C)nc(N)nc3n(C3CCC(OCCO)CC3)c2=O)cn1 (stereo not drawn) | 7.14% (active) |  | -43.4% (active) | -10.3% (active) | -43.4% (active) | -55.8% (active) | 14.6% | 8.49% (active) | -4.74% (active)
CCCCCCCCCCCC[n+]1ccccc1 | 3.89% (active) |  | -54.1% (active) | 36.2% |  | 19% | 1.54% (active) | -19.1% (active) | 
Cc1cc(C(=O)NOCCO)c(Nc2ccc(I)cc2F)n(C)c1=O | 68.3% | 46.3% | 48% | 64.3% | 40.6% | -14% (active) | 85% | 83.7% | 
CC(C)(C)CC(C)(C)Nc1c(-c2c(O)c3ccccc3oc2=O)nc2c(Cl)cc(C(F)(F)F)cn12 | 91.6% | 70.7% | 96.4% | 97.3% | 87.6% | 62% | 89.1% | 82.6% | 
Ic1ccccc1-c1ccccc1 | 101% |  | 106% | 109% | 111% | 89.8% | 90.1% | 101% | 120%
C=CCN(/C=C1/C(=O)O[C@H](COC)[C@@]2(C)C1=C(O)C(=O)C1=C2[C@H](OC(C)=O)C[C@]2(C)C(=O)CC[C@@H]12)CC=C | 30.2% |  | 3.59% (active) | 24.7% |  | -66.8% (active) | 12.8% | -2.31% (active) | 21.8%
C[C@H]1Oc2cc(cnc2N)-c2c(nn(C)c2C#N)CN(C)C(=O)c2ccc(F)cc21 | 94.6% |  | 74% | 86% | 73% | 109% | 93.8% | 70.5% | 82.5%
C=CC(=O)N1CCC[C@@H](n2nc(-c3ccc(Oc4ccccc4)cc3)c3c(N)ncnc32)C1 | 27.2% | 6.16% (active) | -8.56% (active) | 23.5% | 32.9% | -17.1% (active) | 54.8% | 25.3% | 
COc1cc2cc(NCc3ccc(F)cc3)nc(C)c2cc1OC | 51% | 49.6% | 46.7% | 60.4% | 67% | 27.4% | 41.9% | 35.2% | 
